Source: PubChem BioAssay
For part of these data: Entries with a potency or affinity are not part of this list. Inconclusive results are not listed. The list shows a part of the results. Activity calls are given as the source filed them.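 Rule for the calls, unless noted: active = a dose-response fit showing signal loss, with half-maximal concentration no higher than twice the top tested dose; inconclusive = flat fit between 30% and 70% signal loss, or poor fit; inactive = the rest.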

What was measured:
[1] = fungal growth arrest, C. neoformans – Alamar Blue, cherry-picks, dose response (AID 686998;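 active = falling signal with fitted half-maximal potency no higher than twice the top valid tested dose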)
[2] = C. neoformans lysis by adenylate kinase leakage – AK release luminescence, cherry-picks, dose response (AID 687000;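 active = fitted dose curve reaches 40% lysis signal rise at or below the highest valid concentration tested for that sample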;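 note: luminescent detection of adenylate kinase leaking from lysed yeast; 0% = median neutral control signal and 100% = double that signal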)
[3] = viability loss in HepG2 hepatoma cells – cell-based, cherry-picks, set 2, cytotoxicity control, dose response (AID 687002)
[4] = viability loss in HeLa cells – cell-based, ATP luminescence, cherry-pick samples, cytotoxicity control, dose response (AID 687004;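 active = a fitted half-maximal concentration no higher than twice the top valid tested dose, with signal falling as cells die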;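 note: 0% = neutral control median and -100% = staurosporine 10 µM control median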)
[5] = Ring1 de-repression measured by qPCR – cell-based, mouse ESC, RT-qPCR, cherry-pick, esBAF inhibitor project, confirmation (AID 743176;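 active = Ring1 gene expression raised more than 2-fold over untreated cells in both replicates at either tested dose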;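 note: Ring1 transcript normalised to actin housekeeping signal by TaqMan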); settings: mouse ESC E14, Ring1 mRNA RT-qPCR fold change, stronger effect = higher value
[6] = Fgf4 repression measured by qPCR – cell-based, mouse ESC, RT-qPCR, cherry-pick, esBAF inhibitor project, confirmation (AID 743177;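 active = Fgf4 expression under 0.8 fold of control in both repeat measurements at one or both tested doses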;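 note: Fgf4 transcript normalised to actin in duplex TaqMan qPCR; cells exposed to compound for 24 h before lysis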); settings: mouse ESC E14, Fgf4 mRNA qPCR fold change, stronger effect = lower value
[7] = Bmi1 mRNA increase in mouse ESCs – cell-based, RT-qPCR, mouse ESC, single point, cherry-pick, confirmation (AID 743180;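 active = Bmi1 expression fold change above 6 at either tested concentration, seen in replicate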;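 note: higher fold means more Bmi1 de-repression and stronger esBAF inhibition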); settings: mouse ESC E14, Bmi1 mRNA qPCR fold, stronger effect = higher value
[8] = viability loss in A549 cells – cell-based, plate reader, single point, cherry-pick, cytotoxicity control (AID 743188; call rule not given here); settings: at 25 µM
[9] = viability loss in HepG2 cells – cell-based, plate reader, single point, cherry-pick, cytotoxicity control (AID 743189; in the data active = activity change below about -50%); settings: at 25 µM, stronger effect = lower value
[10] = viability loss in HEK293 cells – cell-based, plate reader, single point, cherry-pick, cytotoxicity control (AID 743190; in the data active = activity change below about -38%, passing the limit was not always enough); settings: at 25 µM
[11] = A549 cell cytotoxicity, dose response, cytotoxicity control, plate reader, cherry-pick, antagonist series (AID 743412; call rule not given here;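 note: 0% = neutral control wells and -100% = positive control wells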)
[12] = toxicity toward HepG2 liver cells – cell-based, plate reader, cherry-pick, antagonist series, cytotoxicity control, dose response (AID 743416; call rule not given here;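 note: 0% = neutral control wells and -100% = positive control wells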)
[13] = target: Melanocortin receptor 4 (Homo sapiens) (UniProt P32245); test: blockade of melanocortin 4 receptor signaling – cell-based, plate reader, cherry pick, counter-screen for LGR2 antagonist project, dose response (AID 743444; call rule not given here)

COc1ccccc1C#Cc1ccc2c(c1)O[C@@H](CN(C)C(C)=O)[C@@H](C)CN([C@H](C)CO)S2(=O)=O
inactive: outcome [1] | outcome [2] | outcome [3] | outcome [4]

CCn1cc(C(=O)N(C)c2ccc(OC)cc2OC)c2cc(OC)c(OC)cc2c1=O
inactive: outcome [1] | outcome [2] | outcome [3] | outcome [4]

CC(Sc1ncnc2c1cnn2-c1ccccc1)C(=O)Nc1ccc(N2CCOCC2)cc1 (stereo not given)
inactive: outcome [1] | outcome [2] | outcome [3] | outcome [4]

CCC(C(=O)Nc1c(C)cc(C)cc1C)N1CCCCCC1 (stereo not given)
inactive: outcome [1] | outcome [2] | outcome [3] | outcome [4]

C[C@H](CO)N1C[C@H](C)[C@@H](CN(C)C(=O)Nc2cccc3ccccc23)Oc2c(cccc2N(C)C)C1=O
inactive: outcome [1] | outcome [2] | outcome [3] | outcome [4]

Cc1cccc(C)c1NC(=O)C(CCc1ccccc1)N1CCN(CCN(C)C)CC1 (stereo not given)
inactive: outcome [1] | outcome [2] | outcome [3] | outcome [4]

Cc1cc(C)c(NC(=O)C2CCC(=O)N2)c(C)c1 (stereo not given)
inactive: outcome [1] | outcome [2] | outcome [3] | outcome [4]

CC(C)NC(=O)NCC[C@H]1CC[C@H](NC(=O)CN(C)C)[C@H](CO)O1
inactive: outcome [1] | outcome [2] | outcome [3] | outcome [4]

C/C=C/c1cnc2c(c1)C(=O)N([C@H](C)CO)C[C@@H](C)[C@@H](CN(C)C(=O)C1CCCCC1)O2
inactive: outcome [1] | outcome [2] | outcome [3] | outcome [4]

O=C(c1cccc(Br)c1)N1CCN(c2ccccn2)CC1
inactive: outcome [1] | outcome [2] | outcome [3] | outcome [4]

Cc1cc(C)c(NC(=O)C(C)N2CCCCCC2)c(C)c1 (stereo not given)
inactive: outcome [1] | outcome [2] | outcome [3] | outcome [4]

C[C@H](NC(=O)C[C@@H]1CC[C@@H]2[C@H](COC[C@@H](O)CN2C(=O)Nc2cccc(F)c2)O1)c1ccccc1
inactive: outcome [1] | outcome [2] | outcome [3] | outcome [4]

C/C=C/c1ccc2c(c1)O[C@H](CN(C)S(=O)(=O)c1ccccc1)[C@H](C)CN([C@@H](C)CO)S2(=O)=O
inactive: outcome [1] | outcome [2] | outcome [3] | outcome [4]

CCC(=O)N[C@H]1C=C[C@H](CC(=O)NCC2CCCCC2)O[C@@H]1CO
inactive: outcome [1] | outcome [2] | outcome [3] | outcome [4]

CC(=O)N1[C@H](CO)[C@H](c2ccc(-c3ccccc3)cc2)[C@H]1CNC(=O)C1CC1
inactive: outcome [1] | outcome [2] | outcome [3] | outcome [4]

O=C(NC1CCCCC1)N[C@@H]1CC[C@@H](CCNS(=O)(=O)c2ccc(Cl)cc2)O[C@H]1CO
inactive: outcome [1] | outcome [2] | outcome [3] | outcome [4]

C[C@H](CO)N1C[C@H](C)[C@@H](CN(C)S(=O)(=O)c2ccc(Cl)cc2)Oc2c(NS(=O)(=O)c3ccc(F)cc3)cccc2C1=O
inactive: outcome [1] | outcome [2] | outcome [3] | outcome [4]

CC(=O)N1[C@@H]2c3ccc(-c4ccccc4)c(=O)n3C[C@H]1[C@H](CO)[C@H]2C(=O)Nc1ccccc1
inactive: outcome [1] | outcome [2] | outcome [3] | outcome [4]

CCNC(=O)Nc1ccc2c(c1)C(=O)N(C)[C@H]1CC[C@H](CC(=O)N[C@@H](C)c3ccccc3)O[C@H]1CO2
inactive: outcome [1] | outcome [2] | outcome [3] | outcome [4]

CC1=C(C(=O)OCc2ccccc2)C(c2ccccc2)NC(=O)N1 (stereo not given)
inactive: outcome [1] | outcome [2] | outcome [3] | outcome [4]

CNC(=O)C[C@H]1CC[C@H]2[C@H](COc3ccc(NC(=O)Nc4ccccc4)cc3C(=O)N2C)O1
inactive: outcome [1] | outcome [2] | outcome [3] | outcome [4]

O=C(C[C@@H]1C=C[C@@H](NC(=O)C2CCC2)[C@H](CO)O1)NC1CCC1
inactive: outcome [1] | outcome [2] | outcome [3] | outcome [4]

N#Cc1ccc(-c2ccc3c(c2)[C@@H]2[C@@H](CCN2C(=O)Cc2ccccc2)[C@@H](CO)N3)cc1
inactive: outcome [1] | outcome [2] | outcome [3] | outcome [4]

CNC[C@@H]1OCCCC[C@H](C)Oc2ccc(NC(=O)NC(C)C)cc2C(=O)N([C@H](C)CO)C[C@H]1C
inactive: outcome [1] | outcome [2] | outcome [3] | outcome [4]

COc1ccc(C2=Nc3ccccc3NC(=O)C2N(C(=O)c2cc3ccccc3[nH]2)c2ccccc2)cc1 (stereo not given)
1.31: fold change ([5]; Ring1 fold increase, at 7 µM)
1.01: Fgf4 expression fold change ([6]; Fgf4 expression, at 7 µM)
inactive: fold change ([5]; at 33 µM) 0.913 | Fgf4 expression fold change ([6]; at 33 µM) 0.976 | fold change ([7]; at 33 µM) 1.54 | cell viability change % (negative = cytotoxic) [8] 6.45% | activity change, negative = inhibition [9] -23.1% | activity change, negative = inhibition [10] -16.6%
1.36: fold change ([7]; Bmi1 de-repression, at 7 µM)

C[C@@H]1CN([C@H](C)CO)C(=O)c2cc(NC(=O)Nc3cccc4ccccc34)ccc2O[C@@H]1CN(C)C(=O)Nc1ccccc1
inactive: outcome [11] | outcome [12] | outcome [13]

Cc1noc(C)c1NC(=O)Nc1ccc2c(c1)C(=O)N([C@@H](C)CO)C[C@H](C)[C@H](CN(C)CC1CCCCC1)O2
inactive: outcome [1] | outcome [3] | outcome [4]

S=C(Nc1ccc(Cl)cc1Cl)Nc1ccccc1Oc1ccccc1
inactive: outcome [1] | outcome [3] | outcome [4]

COc1cccc(S(=O)(=O)Nc2ccc3c(c2)[C@H]2C[C@H](CC(=O)N(C)C)O[C@@H](CO)[C@H]2O3)c1
inactive: outcome [1] | outcome [3] | outcome [4]

C[C@H](CO)N1C[C@H](C)[C@H](CN(C)Cc2ccccc2)OCCCC[C@H](C)Oc2ccc(NS(=O)(=O)c3cccs3)cc2C1=O
inactive: outcome [1] | outcome [3] | outcome [4]
